Bioassay records deposited in PubChem BioAssay by several laboratories.
Most compounds without a hit are left out; they make up all but 4.5% or so of the library.
Rtt109 Vps75 – blocks Candida albicans Rtt109/Vps75 acetyltransferase activity | Q5AAJ8 | purified Rtt109/Vps75, ThioGlo CoA-SH fluorescence, 4 h | inhibition, % at 34.9 µM | actives 0.16% (n = 330,000) | AID 540336;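 active = inhibition of at least 50% in every replicate; inconclusive = best replicate reaches 50% inhibition but some replicates fall short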
Target sequence (Q5AAJ8 whole entry, looked up): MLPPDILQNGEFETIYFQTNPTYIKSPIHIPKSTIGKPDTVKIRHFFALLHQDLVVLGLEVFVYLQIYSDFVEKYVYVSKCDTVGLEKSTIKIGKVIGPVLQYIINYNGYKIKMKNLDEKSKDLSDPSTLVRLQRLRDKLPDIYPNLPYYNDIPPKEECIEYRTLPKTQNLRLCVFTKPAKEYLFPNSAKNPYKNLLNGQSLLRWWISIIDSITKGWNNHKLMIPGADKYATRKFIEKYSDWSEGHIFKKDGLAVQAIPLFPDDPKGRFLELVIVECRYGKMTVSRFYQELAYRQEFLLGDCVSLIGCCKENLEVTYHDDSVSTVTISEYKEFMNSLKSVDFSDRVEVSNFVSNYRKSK
GRK2 aptamer HTS – inhibitors of human GRK2 displacing RNA aptamer; P25098; bead flow cytometry, FAM-aptamer displacement from GRK2; inhibition of aptamer binding, % at 10 µM; actives 0.59% (n = 330,000); AID 488847;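 active = inhibition of aptamer binding above 40%, roughly 3 SD of noise, on plates passing a quality check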;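 also: median bead fluorescence of bound FAM aptamer so fluorescent compounds give negative values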
HDAC3 inh – blocks human histone deacetylase 3 | O15379 | recombinant HDAC3, fluorogenic peptide/trypsin coupled, fluorescence | inhibition, % at 8.3 µM | actives 0.15% (n = 320,000) | AID 2718; in the data active = inhibition above about 26%, passing the limit was not always enough; inconclusive = no clear call, values can overlap the other calls
Rce1 inh – inhibitors of yeast Ras-converting enzyme; Q03530; yeast membranes, quenched prenylated peptide cleavage fluorescence; calls only; actives 0.27% (n = 290,000); AID 2563;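 active = fall in fluorescence gain of 50% or more versus controls, with final raw signal at or below 3038400; inconclusive = same 50% fall but final raw signal above 3038400; inactive = fall in fluorescence gain under 50%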
Target sequence (Q03530 whole entry, looked up): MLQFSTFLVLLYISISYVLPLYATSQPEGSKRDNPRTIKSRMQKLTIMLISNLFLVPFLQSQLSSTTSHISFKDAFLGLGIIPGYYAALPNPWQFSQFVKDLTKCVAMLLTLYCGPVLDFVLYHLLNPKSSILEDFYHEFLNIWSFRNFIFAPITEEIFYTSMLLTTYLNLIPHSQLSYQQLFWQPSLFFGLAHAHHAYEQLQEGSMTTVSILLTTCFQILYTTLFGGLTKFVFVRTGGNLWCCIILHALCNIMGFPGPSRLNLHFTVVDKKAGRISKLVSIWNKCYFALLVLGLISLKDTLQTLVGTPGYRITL
ALR H2O2 inh – inhibitors of human sulfhydryl oxidase ALR; inhibition, % (test concentration not listed); purified ALR, DTT oxidation, H2O2 HRP-luminol luminescence; P55789; actives 3.8% (n = 290,000);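 active = mean replicate inhibition above about 79%, with every replicate also reaching it, limit read from the data; inconclusive = only one of the two criteria met; inactive = mean below limit and not every replicate reaching it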
Efflux pump inh – inhibitors of Candida antifungal efflux pumps expressed in yeast; S. cerevisiae Candida pump triplex, Nile Red efflux; inhibition, % at 10 µM; actives 0.44% (n = 330,000); AID 485275;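 active = plate passing quality check with inhibition over a set limit, or well fluorescence over plate mean plus 4 SD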;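 also: Nile Red retained in pooled yeast measured as flow cytometry median fluorescence; higher means more Nile Red kept so more efflux inhibition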
Numbers stand for hits; . = inactive; ? = inconclusive; / = no result given; + = active, no number.

SMILES	Rtt109 Vps75	GRK2 aptamer HTS	HDAC3 inh	Rce1 inh	ALR H2O2 inh	Efflux pump inh
O=C(Nc1ccccc1)Nc1nnc(-c2cccs2)s1	.	.	/	.	/	.
O=C(O)CCc1ccc(-c2ccc(Br)cc2)n1-c1ccc(O)cc1	.	.	.	.	.	.
C1=CCN(Cc2ccccc2)C1	.	.	.	.	.	.
CN(/N=C/c1ccc2c(c1)OCO2)c1ccccc1	.	.	.	.	85	.
CCN(CC)CCn1c2c(c(SCC(=O)Nc3nccs3)nc1=O)CCCC2	.	.	.	.	98.3	.
Cc1ccc(CN2CCSc3ccc(C(=O)NC4CCCC4)cc32)cc1	.	.	.	.	.	.
O=[N+]([O-])c1cnc(N2CCCCC2)c([N+](=O)[O-])c1	.	.	.	.	.	.
O=C(Nc1cccc(-c2nc3ccccc3s2)c1)C1=COCCO1	.	.	.	.	/	.
Cc1cccc(-n2c(O)c(C=Nc3ccccc3O)c3ccccc3c2=O)n1	.	.	.	.	98	.
Cc1cc(C(=O)CSc2nnc(N)s2)c(C)n1C1CC1	.	.	.	.	98	.
Cc1ccc(CN2CCSc3ccc(C(=O)NCCCN4CCN(C)CC4)cc32)cc1	.	.	.	.	98.5	.
Nc1nc(-c2ccc3c(c2)CCCC3)cs1	.	.	.	/	99	.
O=C(Cn1cnc2ccccc2c1=O)c1ccc(OC(F)F)cc1	.	.	.	.	.	.
O=C(CCN1CCOCC1)N1CCCC(Nc2cccc(F)c2)C1 (stereo not drawn)	.	.	.	.	.	.
CCN(CCNC(=O)C1CCN(S(C)(=O)=O)CC1)c1ccccc1	.	.	.	.	99	.
O=C(NNc1nc2ccccc2s1)c1ccccc1F	.	.	.	.	97	.
COc1ccccc1C(=O)NC(=O)CSc1nncn1C(C)C	.	.	.	.	.	.
CN(C(=O)COC(=O)c1ccc(S(=O)(=O)N2CCOCC2)cc1)c1ccccc1	.	.	.	/	.	.
Cc1cccc(C)c1N=Nc1c(C)cc(O)cc1C	.	.	.	.	92	.
CC(=O)C1=C(O)C(=O)N(c2ccc(O)cc2)C1c1ccc(C)cc1 (stereo not drawn)	.	/	.	.	98.8	.
CCc1nc(SCC(=O)Nc2ccc(N(CC)CC)cc2)n[nH]1	.	/	/	/	/	/
Cc1cc2ncn(C(=O)c3ccc(F)cc3)c2cc1C	.	.	.	.	98	.
O=C(c1ccc(S(=O)(=O)Nc2cccc(C(F)(F)F)c2)cc1)N1CCN(c2ccccc2O)CC1	.	.	/	.	/	.
Cc1cccnc1NC(=O)CSc1ccc2c(c1)OCCO2	.	.	.	/	/	.
COC(=O)c1nc(NC(=O)c2cc(OC)c(OC)c(OC)c2)n[nH]1	.	.	39	.	98	.
SMILES	Rtt109 Vps75	GRK2 aptamer HTS	HDAC3 inh	Rce1 inh	ALR H2O2 inh	Efflux pump inh
NC(=O)[C@@H]1CCCN1C(=O)c1ccc2nc(Cc3cccc(Cl)c3)oc2c1	.	.	/	.	.	.
Cc1cc(C(=O)Nc2ccc(S(=O)(=O)Nc3onc(C)c3C)cc2)c(C)o1	.	.	.	.	83.9	.
CC(=C\c1ccccc1)/C=C1/SC(=O)N(CCCC(=O)Nc2ccc(C(=O)O)cc2)C1=O	.	.	.	.	97	.
Cc1ccc(/C=C/S(=O)(=O)NCCC(=O)NCc2ccccc2F)cc1	.	.	.	/	.	.
COc1ccc(/C=C2\CCCC(C(=O)C(F)(F)F)=C2O)cc1	.	.	.	.	.	.
Cc1ccc(/C=C/C(=O)NC2CCCCCCC2)o1	.	.	.	.	99	.
Cc1ccc(-c2ccc(CCC(=O)O)n2-c2ccc(O)cc2)cc1	.	.	.	.	87	.
COc1cc(/C=N/NC(=O)CSc2ccccn2)ccc1O	.	.	.	.	98	.
CCOC(=O)C(Cc1ccccc1)C(=O)Nc1ccc(N(CC)CC)cc1 (stereo not drawn)	.	.	.	.	98.8	.
CN(C)c1ccc(CNS(=O)(=O)c2csc(C(N)=O)c2)cc1	.	.	.	.	93.1	.
COc1cc(C2C(C(=O)OC(C)C)=C(C)Nc3[nH]c(=O)[nH]c(=O)c32)ccc1O (stereo not drawn)	.	.	.	.	79.0	.
COc1ccc2[nH]c3c(c2c1)CCNC3(C)CCc1ccc(Cl)nc1 (stereo not drawn)	.	.	.	.	/	.
O=C(NCC(=O)N1CCC2(CC1)NCCc1[nH]cnc12)c1ccc2ccccc2c1	.	.	.	.	.	.
NC(=S)Nc1nc2ccccc2s1	.	.	.	.	94	.
Cc1ccc(C)c(S(=O)(=O)N2CCN(C(=O)c3ccc(OCc4c(C)noc4C)cc3)CC2)c1	.	.	.	.	.	.
O=S(=O)(c1ccccc1)N1N=C(c2ccc(O)cc2)CC1c1ccco1 (stereo not drawn)	.	.	.	.	99.6	.
COc1ccc(N2CC(C(=O)N3CCN(S(=O)(=O)c4ccc(F)c(F)c4)CC3)CC2=O)c(OC)c1 (stereo not drawn)	.	/	/	/	/	/
O=C(N/N=C/c1ccc(O)cc1)c1cc(C23CC4CC(CC(C4)C2)C3)[nH]n1	.	.	.	.	91	.
Clc1ccccc1CSc1snnc1-c1ccccc1	.	.	.	.	97.7	.
CCCCCN(C(=O)CCC(=O)OCc1cccc(Br)c1)c1c(N)n(CCCC)c(=O)[nH]c1=O	.	.	.	.	.	.
O=C(CN(CC1CCCO1)S(=O)(=O)c1ccc(S(=O)(=O)NC2CC2)cc1)Nc1ccccc1 (stereo not drawn)	.	.	.	.	.	.
COCCNC(=S)N(CCc1c(C)[nH]c2ccccc12)Cc1ccco1	.	.	.	.	87	.
CN(C(=O)CSc1nc(O)cc(=O)n1C1CCCC1)c1ccccc1	.	.	.	.	98	.
Cc1nc2ccc(N)cc2s1	.	.	.	.	99	.
CC(OC(=O)c1ccc(NC(=O)CC#N)cc1)C(=O)Nc1ccc2c(c1)OCCO2 (stereo not drawn)	.	.	.	.	97	.
SMILES	Rtt109 Vps75	GRK2 aptamer HTS	HDAC3 inh	Rce1 inh	ALR H2O2 inh	Efflux pump inh
Cc1oc(-c2ccccc2F)nc1CS(=O)(=O)CC(=O)NC1CCCC1	.	.	.	.	.	.
Cc1ccc(CNC(=O)CS(=O)Cc2nc(-c3cccs3)oc2C)cc1 (stereo not drawn)	.	.	.	.	99.4	.
O=C(Nc1nc2ccc(S(=O)(=O)N3CCCCC3)cc2s1)c1ccncc1	.	.	.	.	98	.
Nc1nnc(SCC(=O)N2CCN(c3ccccc3)CC2)s1	.	.	.	.	99	.
CC1(c2ccccc2Br)NC(=O)N(CC(=O)NC2CCCCC2)C1=O (stereo not drawn)	.	.	.	/	.	.
Cc1cc(C)cc(N(CC(=O)N2CCN(Cc3ccccc3)CC2)S(=O)(=O)c2c(C)noc2C)c1	.	.	.	.	96	.
